PubChem BioAssay (NCI)
The panel holds about 83,000 compounds, 20% with a hit somewhere; the sample as a whole holds those more often.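 96-well plates, one dose, 48 hours. Percent growth reported; active if below 10.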 A number with no mark means an inactive call. Activity calls are given as the source filed them.

tested on: HOP-62 NSCLC; experiment: NCI-60 one-dose screen, 48 h (100 = growth as untreated, 0 = no growth, -100 = all killed); details: 10 µM unless noted

Q: Which growth does the source give for COc1ccc2c(c1)c(-c1nc(-c3c[nH]c4ncccc34)cs1)cn2CCO here?
A: Its growth is 53.7%.

Q: How did the growth turn out when O=C(NNC(=O)c1ccc(NC(=O)c2ccccn2)cc1)Nc1ccc2ccccc2c1 was run?
A: Its growth is 115%.

Q: COc1ccc(/C=C/C(=O)c2cc(OC)c(OC)c(OC)c2)cc1OCC(=O)Nc1nc2ccc(OC(F)(F)F)cc2s1 was tested. Which growth did it give?
A: The growth was -53.3% (active).

Q: With O=C(CN1CCCCCC1)Nc1nc2ccc(NCc3ccc(Cl)cc3)cc2s1 as the molecule, how does the growth read?
A: Its growth is 103%.

Q: With CCCCCCCCCCCCCCCCCCOc1ccccc1CC(=O)NCC[N+]1(C)CCCCC1 as the molecule, how does the growth read?
A: Its growth is 59%.

Q: For COc1cc(-c2nc3sccn3c2-c2ccnc(NCCNS(=O)(=O)c3ccc(Cl)cc3)n2)ccc1F, which growth is on record?
A: The growth was 34.7%.

Q: S=c1nc2oc(-c3ccccc3)c(-c3ccccc3)c2c(/N=C\c2ccco2)[nH]1 was tested. Which growth did it give?
A: Its growth is 82.5%.

Q: O=C1Nc2ccccc2/C1=C\c1c[nH]c2ccc(Br)cc12 was tested. Which growth did it give?
A: The growth was 56.5%.

Q: How did the growth turn out when COc1ccc(Nc2ncccc2/C=C/C(=O)c2cc(OC)c(OC)c(OC)c2)cc1 was run?
A: Its growth is -19.2% (active).

Q: COc1cc(OC)c(/C=C/C(=O)c2c(O)cc(OC)c(C3CCN(C)CC3)c2OC)c(OC)c1 was tested. Which growth did it give?
A: The growth was -96.2% (active).

Q: Which growth does the source give for N#Cc1c(-c2ccccc2)nc(SCc2nnc(-c3ccc(Cl)cc3)o2)[nH]c1=O here?
A: Its growth is 63.7%.

Q: For CC(=O)ON1CCCC(P(=O)(OCCSC(=O)C(C)(C)C)OCCSC(=O)C(C)(C)C)C1=O (centres undefined), which growth is on record?
A: The growth was 32%.

Q: Which growth does the source give for COc1cccc(CCNc2ncnc3c2ncn3Cc2nnc3c4ccccc4c(Cl)nn23)c1 here?
A: Its growth is 57.5%.

Q: O=C(CN1CCN(c2cc3c(cc2F)c(=O)c(C(=O)O)cn3C2CC2)CC1)N/N=C/c1ccco1 was tested. Which growth did it give?
A: The growth was 82.8%.
